Bioassay records: PubChem BioAssay, several laboratories
In the library only some 0.98% were active in any assay of this set; here they are far more common.
RTF Ca sens act: cardiac RTF calcium sensitization; P19429+P45379; IANBD-labeled TnC RTF fluorescence at EC20 calcium; 0% EC20 calcium, 100% full calcium; activation, % at 7.2 µM; 0.24% of 340,000 active; AID 493008;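 active = activation above the mean over all tested compounds plus 3 SD, cut at about 30% in these data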;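 note: rise in fluorescence read as greater calcium sensitivity of cardiac thin filaments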
Cardiac RTF inh: cardiac RTF calcium desensitization. P19429+P45379. IANBD-labeled cardiac RTF, Ca2+ fluorescence. inhibition, % at 7.15 µM. 0.12% of 340,000 active. AID 493244;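 active = inhibition above the mean inhibition of all tested compounds plus 3 SD, cut at about 17% in these data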;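 note: assay run at fixed EC70 calcium of 1.6 mM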
E coli Lon inh: E. coli protease La inhibition; P0A9M0; purified E. coli Lon protease, fluorescence polarization; inhibition, % at 7.94 µM; 0.42% of 360,000 active; AID 602123; in the data active = inhibition above about 13%, passing the limit was not always enough;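 note: 0% = enzyme with probe and DMSO and 100% = no enzyme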
LANA DNA inh: blocks KSHV LANA C-terminal domain binding to DNA. inhibition, % at 9 µM. 0.078% of 340,000 active. MBP-C-LANA/FAM-LBS DNA binding, fluorescence polarization;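 active = highest replicate inhibition at or above 60% at 9 µM, even if other replicates fall short; inactive = all replicates below 60% inhibition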;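 note: 0% = neutral control wells and 100% = 4 µM acridine orange control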
Keap1 Nrf2 FP: inhibitors of human Keap1-Nrf2 protein-protein interaction. AID 504523. Q14145. inhibition, % at 9.4 µM. 0.15% of 340,000 active. Keap1 Kelch-Nrf2 peptide fluorescence polarization, 1536-well; in the data active = inhibition above about 12%;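 note: human Keap1 Kelch domain with fluorescein labeled Nrf2 9mer peptide probe; 0% = neutral control wells and 100% = peptide positive control; higher means more block of Keap1 binding to Nrf2 peptide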
Target sequence (Q14145 whole entry, looked up, the tested form may be a part): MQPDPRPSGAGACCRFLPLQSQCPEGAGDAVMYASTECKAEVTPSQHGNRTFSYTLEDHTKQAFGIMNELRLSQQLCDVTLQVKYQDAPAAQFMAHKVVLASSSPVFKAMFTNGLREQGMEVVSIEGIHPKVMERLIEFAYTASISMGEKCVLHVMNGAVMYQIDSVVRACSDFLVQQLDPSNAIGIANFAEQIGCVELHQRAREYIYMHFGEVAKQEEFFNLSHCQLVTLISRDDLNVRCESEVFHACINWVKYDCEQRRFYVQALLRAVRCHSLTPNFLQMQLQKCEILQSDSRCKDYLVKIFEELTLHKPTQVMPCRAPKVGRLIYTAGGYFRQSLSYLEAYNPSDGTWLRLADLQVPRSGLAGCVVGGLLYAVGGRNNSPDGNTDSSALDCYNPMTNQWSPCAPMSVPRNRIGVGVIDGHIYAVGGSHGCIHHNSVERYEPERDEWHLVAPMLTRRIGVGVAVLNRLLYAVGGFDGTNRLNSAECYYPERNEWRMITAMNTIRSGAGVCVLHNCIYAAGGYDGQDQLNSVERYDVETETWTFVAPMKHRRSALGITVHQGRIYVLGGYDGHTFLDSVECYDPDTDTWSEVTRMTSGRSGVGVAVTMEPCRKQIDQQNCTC
EBV gp42 inh: inhibitors of Epstein-Barr virus glycoprotein 42. 0.42% of 220,000 active. inhibition, % (tested at 21.74 µM). Q1HVG2. Fluorescence polarization binding assay, mP read-out; in the data active = inhibition above about 50%
Keap1 Kelch bind: Keap1 (human) Kelch domain binding | shares compounds with Keap1 Nrf2 FP | Keap1 Kelch thermal shift, delta Tm; stronger effect = higher value | max delta Tm, degrees C | 8% of 400 active | AID 651823; in the data active = max delta Tm above about 0.48 degrees C
Sypro dye melt: shifts Sypro Orange melt without protein, a false positive | Sypro Orange dye-only thermal melt, no protein, delta Tm; top dose 26 µM | shares compounds with Keap1 Nrf2 FP | delta Tm, degrees C (test concentration not listed) | 140 tested, under 10 active;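 active = at highest dose tested, delta Tm positive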
E coli Lon conf: E. coli Lon inhibition confirmation. shares compounds with E coli Lon inh. purified E. coli Lon, fluorescence polarization. inhibition, % at 7.94 µM. 31% of 1,400 active. AID 602230; in the data active = inhibition above about 16%;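 note: 0% = enzyme with probe and DMSO and 100% = no enzyme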
* hit, by the source's call; i = inactive; . = no result given; + = active, no number.

SMILES	RTF Ca sens act	Cardiac RTF inh	E coli Lon inh	LANA DNA inh	Keap1 Nrf2 FP	EBV gp42 inh	Keap1 Kelch bind	E coli Lon conf	others
CCc1cc[n+](-c2nc([O-])sc2C=O)cc1	22	-27	40*	43	29*	87*	-0.06	8
COc1ccc(/C=N/N=C2/CC(C)(C)Cc3n[nH]c(=O)cc32)cc1	16	-10	45*	26	13*	70*	-0.17	21*
Cc1cccc(N2C(=O)c3cccc4c(N(C)CCO)ccc(c34)C2=O)c1	331*	-273	175*	68*	12*	157*	-0.01	144*
Cc1cc[n+](-c2[nH]c(=O)sc2/C=N/NC([S-])=Nc2ccccc2)cc1	42*	-83	63*	48	32*	59*	0.09	53*
CCN1/C(=C/C(C)=O)Sc2ccc(OC)cc21	0	4	-2	-2	0	-16	.	.
CCCOc1ccccc1OCC(=O)N1CCN(S(=O)(=O)c2ccc(Cl)cc2)CC1	1	-2	5	1	4	.	.	.
Cc1cc(C)c[n+](-c2[nH]c(=O)sc2/C=N/NC([S-])=Nc2ccccc2)c1	75*	-73	70*	36	26*	27	-0.05	76*	Sypro dye melt=-27
CC(C)c1nnc(N2C(=O)C(O)=C(C(=O)c3cccs3)C2c2ccccc2)s1 (configuration not stated)	25	-46	34*	35	20*	126*	-0.16	80*
COc1ccc(NC(=O)Nc2c(O)ccc3ccccc23)cc1	9	-1	5	1	-1	.	.	.
COc1cccc(C(=O)c2ccccc2C(=O)O)c1	.	.	0	.	.	.	.	.
C[C@@H](c1ccccc1)N1C[C@H]2CCCN2c2cc(Br)ccc2S1(=O)=O	-2	2	6	1	-2	.	.	.
COc1ccc(OC2CCN(C(=O)Nc3ccc(C)cc3)CC2)cc1	4	-4	4	.	6	.	.	.
CC1OC2(C)OC(=N)C1(C#N)C(C#N)(C#N)C2c1ccccc1 (configuration not stated)	14	-14	15*	37	23*	-4	-0.03	4	Sypro dye melt=-29
CC(=O)c1cccc2c1OC(C)C(=O)N2Cc1ccc(Cl)cc1 (configuration not stated)	.	.	-2	.	.	.	.	.
CS(=O)(=O)N1CCCC(C(=O)Nc2ccc(F)c(F)c2)C1 (configuration not stated)	14	-11	2	17	42*	.	-0.08	.	Sypro dye melt=-27
COC(=O)c1coc(-c2ccc(C)cc2)c1C(=O)OC	0	1	-8	-1	-3	-3	.	.
CCOC(=O)C1(C)CCCCN1C(=O)c1cccnc1 (configuration not stated)	.	.	-1	.	.	.	.	.
COCC(C)n1c(SCc2ccc(C(=O)OC)cc2)nc2ccccc2c1=O (configuration not stated)	-8	6	5	0	-2	.	.	.
C[C@@H](NC(=O)c1coc(=O)c(Br)c1)c1ccccc1	2	-11	-4	-1	1	-7	.	.
COc1ccc(C(C#N)=C2C=CC(=NO)C(C)=C2Cl)cc1	5	-10	-1	1	-2	.	.	.
C=C(C)CN(CC)C(=O)CN1C(=O)NC2(CCCc3ccccc32)C1=O (configuration not stated)	6	-1	-4	0	-4	.	.	.
COCCCN1C(=O)C(CC(=O)NC2CCCCC2)CC(C(=O)N2CCOCC2)=C1C (configuration not stated)	.	.	-4	.	.	.	.	.
O=C(C1=C(O)C(=O)N(c2nccs2)C1c1ccccc1)c1cc2ccccc2o1 (configuration not stated)	34*	-86	+	37	42*	157*	-0.1	197*
Cn1c(=O)c(NCCc2ccccc2)c2c3c(cccc31)C(=O)c1ccccc1-2	+	i	+	101*	45*	+	0	-457
CCOC(=O)C1CCCN(C(=O)C(CCSC)NC(=O)COc2ccccc2)C1 (configuration not stated)	0	0	-7	-2	-5	.	.	.
SMILES	RTF Ca sens act	Cardiac RTF inh	E coli Lon inh	LANA DNA inh	Keap1 Nrf2 FP	EBV gp42 inh	Keap1 Kelch bind	E coli Lon conf	others
Nc1cccc(N2C(=O)c3cccc4c(N)ccc(c34)C2=O)c1	291*	-376	+	88*	17*	.	0.04	+
O=C(NC1CCCCC1)c1cccc(N2C(=O)CCC2=O)c1	4	1	-9	2	0	.	.	.
O=C1CSC(=Nc2cccc([N+](=O)[O-])c2)N1	-9	-2	6	-1	-3	.	.	.
Cc1cccc(N2C(=O)c3cccc4c(N)ccc(c34)C2=O)c1	+	i	+	135*	75*	.	-0.12	+	Sypro dye melt=-26
COc1ccc2ccccc2c1C(O)c1nccn1C (configuration not stated)	84*	-129	55*	55	33*	60*	0.1	168*
CC(C)CCN1C(=O)c2cccc3c(N)ccc(c23)C1=O	658*	i	+	96*	71*	.	0.11	143*
O=c1[nH]c(-[n+]2ccccc2)c(/C=N/NC([S-])=Nc2ccccc2)s1	21	-38	94*	26	17*	2	-0.07	2
CCCCC1OC2(C)OC(=N)C1(C#N)C(C#N)(C#N)C2c1ccccc1 (configuration not stated)	17	-18	29*	57	30*	9	-0.12	11
Cc1cc2nc3c(=O)[nH]c(=S)[nH]c3nc2cc1NC(=O)C(F)(F)F	65*	-176	+	55	27*	.	-0.07	145*
O=C(Cn1nnc(-c2ccc(F)cc2)n1)Nc1cccc(S(=O)(=O)N2CCCC2)c1	-2	-5	-9	1	4	.	.	.
CCc1ccc[n+](-c2[nH]c(=O)sc2/C=N/NC([S-])=Nc2ccccc2)c1	85*	-99	105*	89*	49*	66*	-0.11	129*	Sypro dye melt=-25
Nc1ccc2c3c(cccc13)C(=O)N(c1ccccc1)C2=O	972*	i	+	19	31*	162*	-0.06	+
CCCCNc1c2c3c(cccc3n(C)c1=O)C(=O)c1ccccc1-2	+	i	188*	71*	58*	183*	0.25	101*
CCOc1cccc(C2C(C(=O)c3ccc(C)o3)=C(O)C(=O)N2c2nccs2)c1 (configuration not stated)	7	-25	98*	21	24*	172*	-0.09	118*
